Most compounds without a hit are left out; they make up all but 2.8% or so of the library.
MBNL1 CUG block: inhibitors of human MBNL1 binding to CUG repeat RNA; Q9NR56; TR-FRET MBNL1-His/biotin-(CUG)12 binding, 665/545 ratio; Potency, µM (titrated, usually from 57.5 µM), for the others: at the highest dose activity change, negative = inhibition, hits mostly inhibitors; 280,000 compounds, 0.036% hits; AID 2675; active = well fitted inhibition curve with a large enough effect in the signal ratio, with a control signal flat, not every such curve was filed as active; inconclusive = small, poorly fitted or top-dose-only effect, or effect the other way, or a change in a side signal; inactive = no such curve, though single readings can be large or run the other way; the % refers to the signal ratio; also: potency is read from the fitted curve at half-maximal effect; % is scaled to controls: 0 for no effect and ±100 for the full control effect
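TR-FRET readout: Ex 340 nm, 665/545 nm emission ratio, normalized to buffer-only (basal) and MBNL1-(CUG)12 controls. Complex of MBNL1-His with Biotin-(CUG)12, compounds 92 nM–58 uM, incubated 60 min at room temperature.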
CBFb RUNX1 block: CBF-beta/RUNX1 interaction disruption | Q01196+Q13951 | AlphaScreen CBFb-His/RUNX1-biotin binding, biochemical | Potency, µM (doses to about 59.8 µM), for the others: at the highest dose activity, negative = inhibition, hits mostly inhibitors | 230,000 tested, under 10 active; also: % of control where 0% means no effect
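CBF-beta (His) and RUNX1 (biotin), 30 nM each; 20 min preassociation; + compound, 15 min; + beads 50 ng each (Ni, streptavidin), 90 min; RT; AlphaScreen read.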
DRD3 antagonist: antagonists of human D3 dopamine receptor. max response, negative = inhibition, %. 360,000 compounds, 2.5% hits. D3R cells, DiscoveRx beta-arrestin luminescence, antagonist mode; stronger effect = lower value; in the data active = max response below about -50%; inconclusive = no clear call, values can overlap the other calls; also: % is scaled to controls: 0 for no effect and ±100 for the full control effect
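Cells plated overnight at 1500 cells/well, then exposed to library compounds with dopamine controls for 90 minutes at 37 degrees C. DiscoveRx reagent added for 30–60 minutes at room temperature; luminescence read, quantitative HTS format.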
PTHR1 agonist: activates the human parathyroid hormone receptor PTHR1 | AID 743266 | 410,000 compounds, 0.075% hits | Potency, µM (series often up to 115 µM), inactives show at the top dose activation, most hits filed as activators | HEK293 GP2 PTHR1 cells, GloSensor cAMP luminescence, 1 h; also: potency is read from the fitted curve at half-maximal effect; nearly all actives have a fitted effect of over 55% in size
Target sequence (Q03431 whole entry, looked up): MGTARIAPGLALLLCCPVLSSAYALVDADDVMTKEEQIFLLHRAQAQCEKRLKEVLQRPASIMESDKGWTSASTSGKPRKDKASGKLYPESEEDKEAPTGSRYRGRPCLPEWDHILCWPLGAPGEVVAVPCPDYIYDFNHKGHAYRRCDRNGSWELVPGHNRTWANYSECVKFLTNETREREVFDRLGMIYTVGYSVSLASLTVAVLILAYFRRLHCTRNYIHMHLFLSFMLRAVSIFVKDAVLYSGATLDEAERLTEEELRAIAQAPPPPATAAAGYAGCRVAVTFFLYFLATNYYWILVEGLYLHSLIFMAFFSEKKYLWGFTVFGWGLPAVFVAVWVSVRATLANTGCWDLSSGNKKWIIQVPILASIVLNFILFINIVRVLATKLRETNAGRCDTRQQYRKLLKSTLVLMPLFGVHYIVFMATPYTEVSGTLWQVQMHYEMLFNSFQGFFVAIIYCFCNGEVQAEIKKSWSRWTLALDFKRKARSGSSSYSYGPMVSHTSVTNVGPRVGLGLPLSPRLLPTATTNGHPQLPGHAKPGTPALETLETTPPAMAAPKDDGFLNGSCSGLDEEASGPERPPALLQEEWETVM
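HEK-293-derived GP2 cells expressing PTHR1 and a GloSensor cAMP reporter, 3,000/well, plated overnight, given luciferin plus IBMX (each 0.5 mM as added) for 1 h at 37 °C, then compound for 1 h at 37 °C. Luminescence was read after 15 min at room temperature.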
D3 ag: agonists of human D3 dopamine receptor | D3R DiscoveRx beta-arrestin cells, luminescence, 90 min | max activation, % | AID 652048 | 410,000 compounds, 0.58% hits | P35462; in the data active = max activation above about 30%; also: 0% is about no effect
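Agonist-mode cell screen: cells plated at 1500/well and incubated overnight at 37 °C, then exposed to library compounds for 90 min at 37 °C. Detection reagent was added for 30–60 min at room temperature, and luminescence was read.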
a7 integrin act: activates integrin-mediated alleviation for muscular dystrophy | alpha7betagal myoblasts, beta-gal FDG fluorescence, 48 h | Potency, µM (top dose mostly 38.3 µM), inactives show top-dose activation, actives largely listed as activators | 350,000 compounds, 0.064% hits;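 also: potency is read from the fitted curve at half-maximal effect; 100% = response of the positive control SU9516; nearly all actives have a fitted effect of over 60% in size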
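alpha7betagal+/- myoblasts (passage 13, 250/well) treated 48 h at 37C with compounds at 1:260 dilution of DMSO stock. Lysed, then beta-galactosidase activity read as FDG fluorescence (ex 480/em 540) after 30 min, with pre-read for autofluorescence.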
Starred values were filed as active, the others as inactive; i = inactive; ? = inconclusive; . = no result given; ! = not confirmed by another sample; [ ] = another dose, or the depositor's remark. Unless noted, calls follow the shape of the dose curve; as a rule, active = well fitted curve in the direction sought with a large enough effect; inconclusive = small, poorly fitted or top-dose-only effect, or another doubt; inactive = no such curve, though single readings can be large; an effect the other way counts as inactive or inconclusive.

SMILES	MBNL1 CUG block	CBFb RUNX1 block	DRD3 antagonist	PTHR1 agonist	D3 ag	a7 integrin act
O=C(NCc1ccccc1)c1ccc(-c2ccccc2C(F)(F)F)o1	-22.6%	25.6%[89.1 µM]	-55.8*	-7.9%	-89.7	-5.5%
CC(=O)N/N=C/c1ccc(OCCOc2ccc(Br)cc2)cc1	-7.6%	-1.6%	-15.0	i	-12.9	21.8%
Cc1ccc(C(=O)Nc2c(-c3ccc(Cl)cc3)[nH][nH]c2=O)cc1	.	.	-69.9*	-7.9%	-11.5	.
O=C(CSc1ncn[nH]1)N1CCCCC1	-7.2%	13.5%	6.2	-25.4%	8.0	10.5%
O=C(Nc1nc2ccccc2n1Cc1ccc(Cl)cc1)c1ccco1	70.2%	6.5%	-60.0*	-12.7%[57.5 µM]	-1.8	21.2%
COc1cc2sc3ccc(C#Cc4ccccn4)cc3c(=O)c2cc1OC	.	.	5.9	i	7.6	31.8%
O=C(Nc1ccccc1)c1nc[nH]c1C(=O)NCCNC(=O)c1[nH]cnc1C(=O)Nc1ccccc1	.	.	134.0	i	69.0*	-0.2%
COc1ccccc1NC(=O)Cn1c(=O)n(CC2CCC(C(=O)NCCc3ccccc3)CC2)c(=O)c2ccccc21 (stereo not drawn)	.	.	.	-14.3%	0.3	.
O=S(=O)(Nc1nc(-c2sccc2Cl)cs1)c1cc(Cl)ccc1Cl	11.7%	-21.7%	-85.8*	-38.1%	-10.6	-12.8%
COc1ccc(S(=O)(=O)N2CCOCC2)cc1NC(=O)c1ccc2c(c1)OCO2	.	.	-11.0	23.4%	53.5*	20.5%
Cc1cc(NC(=O)C2C3C=CC(C3)C2C(=O)O)no1 (stereo not drawn)	-0.3%	-7.4%	29.0	-7.2%[57.5 µM]	12.6	17.4%[7.66 µM]
O=C(CN1CCCCC1)NNC(=O)c1cccc(Br)c1	-4.3%	.	-80.3*	i	-33.9	6.7%
Cc1ccc(NC(=O)CN2CCN(C(=O)c3ccco3)CC2)cc1S(=O)(=O)N(C)C	.	.	22.7	-14.6%	50.5*	-5.8%
Cc1nc(-n2nc(C)c(CCC(C)C)c2C)sc1C(=O)Nc1ccc(Br)cc1	.	.	.	-4.7%	7.8	.
C#CCOCCOCCOCCNc1nc(N2CCN(C(=O)CCCCCCCCCCNC(=O)[C@H](CCCCN)n3cc(CCO)nn3)CC2)nc(N2CCN(C(=O)CCCCCCCCCCNC(=O)[C@H](CCCN=C(N)N)n3cc(C[C@@H](C)CC)nn3)CC2)n1	.	.	?	-9.0%	6.1	0.0%
CN(Cc1ccccc1)C(=O)Nc1ccc(Cl)cc1	.	.	-0.5	-26.0%	-4.4	-22.4%
CCc1ccc(C(=O)COC(=O)c2ccccc2OC)cc1	-1.5%	.	-6.7	-24.9%	1.9	-3.2%
Cc1ccc(NC2=C(N3CCCCC3)C(=O)c3ccccc3C2=O)cc1	?	0.7%	-62.6*	-25.2%[57.5 µM]	-12.1	-45.6%
CCOc1cc(Br)c(C(=O)O)cc1OC	-7.0%	-2.2%	-14.8	28.1%[57.5 µM]	-3.2	-2.2%[7.66 µM]
CCOc1ccc(C(=O)NCC(=O)NCCSc2ccc(Br)cc2)cc1OCC	.	.	?	-21.9%	-5.0	-31.5%
Cc1ccccc1CC(=O)NC1CCN(Cc2ccccc2)CC1	0.7%	.	-27.1	-7.7%	-22.3	-13.2%
Fc1cccc(CCN2CCN=C2Nc2ccccc2)c1	.	.	-74.1*	i	-65.2	-20.4%
CCOc1ccc(Cl)cc1-c1cc(C(=O)NCC2CCCCC2)[nH]n1	.	.	?	-6.8%	-20.0	.
O=C(CO/N=C1\CCCc2nonc21)Nc1ccc(Br)cc1	-0.5%	-1.5%	-82.8*	-12.5%	-5.7	13.9%
Cc1nc(SCC(=O)NCC2COc3ccccc3O2)c2c(C)c(C)sc2n1 (stereo not drawn)	.	.	-26.4	-39.2%	93.1*	1.8%
SMILES	MBNL1 CUG block	CBFb RUNX1 block	DRD3 antagonist	PTHR1 agonist	D3 ag	a7 integrin act
CCCCC(O)CN1CCC(c2ccccc2)CC1 (stereo not drawn)	-2.9%	0.0%	-57.3*	i	1.9	18.7%
O=C(Cc1ccccc1)NC1CCN(Cc2ccccc2)CC1	-5.4%	6.8%	?	i	-17.3	5.6%
O=C(CCCOc1ccccc1)N1CCN(c2ccccc2)CC1	5.7%	-1.8%	-53.1*	-10.4%	-20.0	0.0%
COc1cc2[nH]c(=S)n(NC(=O)c3ccccc3)c(=O)c2cc1OC	6.1%	3.9%	-60.8*	i	-29.5	-3.5%[7.66 µM]
OCCN1CCN(CC(O)COc2ccc3c(c2)OCO3)CC1 (stereo not drawn)	12.0%	14.0%	?	-2.3%	0.2	16.3%
c1ccc(N2CCN(c3ncnc4c3oc3ccccc34)CC2)cc1	5.0%	12.7%	90.1	-31.2%	35.8*	32.2%
COc1cccc(OC)c1OCCNC(C)(C)C	-7.4%	-2.6%	4.7	-2.4%[57.5 µM]	9.5	13.6%
CCCN(C)C[C@H]1OCc2cnnn2CCCC(=O)N([C@H](C)CO)C[C@@H]1C	.	.	30.0	-2.7%	7.9	.
COc1ccc(-c2csc(NCCn3c(C)nc4cc(C(F)(F)F)ccc43)n2)cc1	.	.	73.4	-4.2%	36.6*	1.1%
CCc1ccccc1NC(=O)NC1CC2CCC(C1)N2Cc1ccco1 (stereo not drawn)	-13.2%	0.3%	?	i	-17.5	-5.8%
CCOC(=O)c1ccc(NC(=O)Cn2ncc3c(C)n(Cc4ccccc4F)c(C)c3c2=O)cc1	.	.	.	-24.3%	7.1	.
C[C@H](CO)N1C[C@H](C)[C@H](CN(C)Cc2cccc(O)c2)OCc2ccccc2-c2c(n(C)c3ccccc23)C1=O	.	.	24.1	-24.9%	45.4*	-5.3%
CCC(C)(C)C1CCC(=NNC(=S)Nc2cccnc2)CC1 (stereo not drawn)	4.0%	-5.9%	-64.5*	-2.1%	-13.1	-18.6%
CCCNC(=S)NC1CC2CCC(C1)N2Cc1ccccc1 (stereo not drawn)	1.4%	2.5%	-147.1*	i	-24.7	8.8%
COC(=O)c1ccc(NC(=O)C[n+]2ccccc2C)cc1	-3.0%	.	-59.4*	-24.0%	-4.7	18.6%
CCOc1ccccc1N1CCN(CC(O)COC2CCCc3ccccc32)CC1 (stereo not drawn)	1.9%	.	-88.8*	i	-22.2	-5.4%
Cc1cc(C)cc(OCC(O)CN2CCC(CN3C(=O)c4cccc5cccc(c45)C3=O)CC2)c1 (stereo not drawn)	9.2%	4.9%	-67.8*	-47.8%	-14.7	-54.2%
COc1ccc(CCNC(=O)c2c(C)noc2C)cc1	2.5%	2.6%	-99.9*	-19.4%[57.5 µM]	0.2	1.5%
